The source made the active and inactive calls. How the source made its calls: active means hit-call score of the fitted dose curve at least 0.9, where 1 is the maximum; inactive means score below 0.9.

From PubChem BioAssay (EPA / NIEHS) come the findings set out here.

Read-out in assay [1]: Interleukin-1 alpha (IL1a), IL1A (gene 3552)
Put plainly: BSK_KF3CT_IL1a: BioMAP Diversity Plus: KF3CT Assay for Interleukin-1 alpha (IL1a) Biomarker Activity (AID 2283070). To be noted: primary human keratinocytes with fibroblasts; actives raise or lower the signal. The procedure, abridged: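 Readout is IL-1a level by ELISA, compared bidirectionally with DMSO as baseline. Cells: human keratinocytes co-cultured with foreskin fibroblasts, harvested 24 h post-dose.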

Read-out in assay [2]: TIMP metallopeptidase inhibitor 2 (TIMP2), TIMP2 (gene 7077)
As to the kind of experiment: BSK_KF3CT_TIMP2: BioMAP Diversity Plus: KF3CT Assay for TIMP metallopeptidase inhibitor 2 (TIMP2) Biomarker Activity (AID 2283071). Particulars: primary human keratinocytes with fibroblasts; actives raise or lower the signal. The procedure, abridged: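 Measurements come from ELISA detection of TIMP-2 at 24 hours in a dosed human keratinocyte and foreskin fibroblast co-culture. DMSO serves as negative control and baseline.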

Read-out in assay [3]: Transforming growth factor beta 1 (TGFb1), TGFB1 (gene 7040)
As to the kind of experiment: BSK_KF3CT_TGFb1: BioMAP Diversity Plus: KF3CT Assay for Transforming growth factor beta 1 (TGFb1) Biomarker Activity (AID 2283072). To be noted: primary human keratinocytes with fibroblasts; actives raise or lower the signal. The essentials:
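TGF-b1 ELISA on a 24 h dosed co-culture of human keratinocytes and foreskin fibroblasts; cytotoxicity tracked in parallel cultures by SRB staining.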

Read-out in assay [4]: C-C motif chemokine 2 (Homo sapiens) (UniProt P13500)
Put plainly: BSK_KF3CT_MCP1: BioMAP Diversity Plus: KF3CT Assay for Monocyte Chemoattractant Protein 1 (MCP1/CCL2) Biomarker Activity (AID 2283073). To be noted: primary human keratinocytes with fibroblasts; actives raise or lower the signal. The procedure, abridged:
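Keratinocytes and foreskin fibroblasts were co-cultured, dosed with chemical, and sampled 24 h later. MCP-1 was quantified by ELISA, and the endpoint was analyzed with bidirectional fitting using DMSO as negative control.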

Read-out in assay [5]: Matrix Metallopeptidase 9 (MMP9), MMP9 (gene 4318)
Put plainly: BSK_KF3CT_MMP9: BioMAP Diversity Plus: KF3CT Assay for Matrix Metallopeptidase 9 (MMP9) Biomarker Activity (AID 2283074).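 On AC50: MMP9 protein level quantified by ELISA in the co-culture.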 To be noted: primary human keratinocytes with fibroblasts; actives raise or lower the signal. The essentials:
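Values come from bidirectional fitting relative to DMSO of MMP-9 levels, which were measured by ELISA. Measurements were taken 24 h after chemical dosing of a keratinocyte and foreskin fibroblast co-culture.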

Read-out in assay [6]: urokinase plasminogen activator (uPA), PLAU (gene 5328)
Put plainly: BSK_KF3CT_uPA: BioMAP Diversity Plus: KF3CT Assay for urokinase plasminogen activator (uPA) Biomarker Activity (AID 2283075). To be noted: primary human keratinocytes with fibroblasts; actives raise or lower the signal. The procedure, abridged: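 Values derive from bidirectional fitting against DMSO controls. Keratinocyte/foreskin fibroblast co-cultures received chemical; 24 h later uPA was detected by ELISA, with SRB total-protein staining in parallel wells for overt cytotoxicity.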

Read-out in assay [7]: CD40, CD40 (gene 958)
As to the kind of experiment: BSK_LPS_CD40: BioMAP Diversity Plus: LPS Assay for CD40 Biomarker Activity (AID 2283076). To be noted: primary human HUVEC with PBMC; actives raise or lower the signal. The essentials: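 CD40 signal, measured by ELISA, is fitted in both directions relative to DMSO vehicle. The system is an LPS-driven human vascular primary co-culture of endothelial cells and PBMC, sampled 24 h after compound addition.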

Read-out in assay [8]: E-selectin (Homo sapiens) (UniProt P16581)
Put plainly: BSK_LPS_Eselectin: BioMAP Diversity Plus: LPS Assay for Eselectin Biomarker Activity (AID 2283077). Particulars: primary human HUVEC with PBMC; actives raise or lower the signal. The procedure, abridged:
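Signal of E-selectin, detected by ELISA, served as the endpoint; cells were umbilical vein endothelium with PBMC, read 24 h after treatment. DMSO defined baseline, and both increases and decreases were fitted.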

Read-out in assay [9]: Interleukin-8 (IL8), CXCL8 (gene 3576)
As to the kind of experiment: BSK_LPS_IL8: BioMAP Diversity Plus: LPS Assay for Interleukin-8 (IL8) Biomarker Activity (AID 2283078). Particulars: primary human HUVEC with PBMC; actives raise or lower the signal. The essentials:
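Endothelial cells and PBMC from human donors are co-cultured, treated with chemicals and LPS, then assayed for IL-8 by ELISA after 24 h. Parallel SRB staining (0.1% SRB after 10% TCA fixation, 560 nm) flags cytotoxicity.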

Assay [10] can be described thus: BSK_LPS_SRB: Viability Assessment in the BioMAP Diversity Plus: LPS Assay (AID 2283079).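 Further: total protein by sulforhodamine B absorbance as a cytotoxicity measure; measured one day after compound addition; fitted in both directions against DMSO so loss or gain of signal counts.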 To be noted: primary human HUVEC with PBMC. The essentials: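 Overt cytotoxicity was gauged by sulforhodamine B total-protein staining in a primary human vascular endothelial and mononuclear cell co-culture 24 h post-dosing. Activity was fitted in both directions relative to DMSO.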

Read-out in assay [11]: Interleukin-1 alpha (IL1a), IL1A (gene 3552)
As to the kind of experiment: BSK_LPS_IL1a: BioMAP Diversity Plus: LPS Assay for Interleukin-1 alpha (IL1a) Biomarker Activity (AID 2283080). To be noted: primary human HUVEC with PBMC; actives raise or lower the signal. The procedure, abridged: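 Measured: IL-1 alpha via ELISA at 24 h in LPS-activated human umbilical vein endothelium–PBMC co-culture. Baseline: DMSO, bidirectional fitting.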

Read-out in assay [12]: Monocyte Chemoattractant Protein-1 (MCP1), CCL2 (gene 6347)
Put plainly: BSK_LPS_MCP1: BioMAP Diversity Plus: LPS Assay for Monocyte Chemoattractant Protein-1 (MCP1) Biomarker Activity (AID 2283081). Particulars: primary human HUVEC with PBMC; actives raise or lower the signal. The essentials:
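LPS-stimulated HUVEC/PBMC co-culture; chemical, 24 h; MCP-1 by ELISA; bidirectional fit vs DMSO; cytotoxicity via SRB (0.1% stain, 10% TCA fix, 560 nm) in parallel wells.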

A short description of assay [13]: BSK_LPS_PGE2: BioMAP Diversity Plus: LPS Assay for Prostaglandin E2 (PGE2) Biomarker Activity (AID 2283082). Particulars: primary human HUVEC with PBMC; actives raise or lower the signal. The procedure, abridged:
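Primary human endothelial cells and blood mononuclear cells, co-cultured with LPS, receive test chemical; PGE2 ELISA follows at 24 h, with SRB-stained parallel cultures flagging cytotoxicity.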

Read-out in assay [14]: Macrophage colony-stimulating factor (MCSF), CSF1 (gene 1435)
As to the kind of experiment: BSK_LPS_MCSF: BioMAP Diversity Plus: LPS Assay for Macrophage colony-stimulating factor (MCSF) Biomarker Activity (AID 2283083). To be noted: primary human HUVEC with PBMC; actives raise or lower the signal. The procedure, abridged: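 Compound is added to a human vascular primary co-culture of umbilical vein endothelium and blood mononuclear cells. After 24 h, M-CSF is quantified by ELISA. Signal changes are fitted in both directions against DMSO.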

Read-out in assay [15]: Tissue Factor, F3 (gene 2152)
Put plainly: BSK_LPS_TissueFactor: BioMAP Diversity Plus: LPS Assay for Tissue Factor Biomarker Activity (AID 2283084). To be noted: primary human HUVEC with PBMC; actives raise or lower the signal. The essentials: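 In this co-culture system of umbilical vein endothelium with PBMC, stimulated with LPS, cell-surface CD142 is detected by ELISA at 24 h. Endpoint values derive from bidirectional fitting, DMSO serving as baseline.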

Read-out in assay [16]: Tumor necrosis factor (Homo sapiens) (UniProt P01375)
As to the kind of experiment: BSK_LPS_TNFa: BioMAP Diversity Plus: LPS Assay for Tumour Necrosis Factor alpha (TNFa) Biomarker Activity (AID 2283085). Particulars: primary human HUVEC with PBMC; actives raise or lower the signal. The procedure, abridged: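 ELISA-based TNFa endpoint in a human endothelial–PBMC co-culture sampled 24 h post-exposure. Curves were fitted in both directions using DMSO as baseline of activity.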

Read-out in assay [17]: Vascular cell adhesion molecule 1 (VCAM1), VCAM1 (gene 7412)
As to the kind of experiment: BSK_LPS_VCAM1: BioMAP Diversity Plus: LPS Assay for Vascular cell adhesion molecule 1 (VCAM1) Biomarker Activity (AID 2283086). Particulars: primary human HUVEC with PBMC; actives raise or lower the signal. The essentials: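 Measured by ELISA: VCAM-1 in LPS-activated HUVEC/PBMC co-cultures 24 h after treatment. Values reflect bidirectional fitting with DMSO as baseline.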

Read-out in another assay: CD38, CD38 (gene 952)
As to the kind of experiment: BSK_SAg_CD38: BioMAP Diversity Plus: SAg Assay for CD38 Biomarker Activity (AID 2283087). To be noted: primary human HUVEC with PBMC; actives raise or lower the signal. The procedure, abridged:
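Measures CD38 on a human endothelial/PBMC co-culture driven by SEB and TSST-1, 24 h after compound exposure, using ELISA with fluorescence detection; DMSO defines baseline for bidirectional curve fitting.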

Read-out in assay [18]: CD40, CD40 (gene 958)
As to the kind of experiment: BSK_SAg_CD40: BioMAP Diversity Plus: SAg Assay for CD40 Biomarker Activity (AID 2283088). Particulars: primary human HUVEC with PBMC; actives raise or lower the signal. The essentials: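 Fluorescence ELISA read-out of CD40 from umbilical vein endothelium plus peripheral blood mononuclear cells, sampled 24 h after dosing. Values come from bidirectional curve fitting with DMSO as baseline.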

Read-out in another assay: CD69, CD69 (gene 969)
Put plainly: BSK_SAg_CD69: BioMAP Diversity Plus: SAg Assay for CD69 Biomarker Activity (AID 2283089).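 On AC50: cell surface CD69 protein quantified by ELISA with fluorescence detection.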 Particulars: primary human HUVEC with PBMC; actives raise or lower the signal. The essentials: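 HUVEC co-cultured with PBMC were dosed with chemical, and CD69 was measured by ELISA with fluorescence read-out 24 h later. Bidirectional curve fitting used DMSO as negative control and activity baseline.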

E-selectin (Homo sapiens), sequence (P16581 whole entry, looked up): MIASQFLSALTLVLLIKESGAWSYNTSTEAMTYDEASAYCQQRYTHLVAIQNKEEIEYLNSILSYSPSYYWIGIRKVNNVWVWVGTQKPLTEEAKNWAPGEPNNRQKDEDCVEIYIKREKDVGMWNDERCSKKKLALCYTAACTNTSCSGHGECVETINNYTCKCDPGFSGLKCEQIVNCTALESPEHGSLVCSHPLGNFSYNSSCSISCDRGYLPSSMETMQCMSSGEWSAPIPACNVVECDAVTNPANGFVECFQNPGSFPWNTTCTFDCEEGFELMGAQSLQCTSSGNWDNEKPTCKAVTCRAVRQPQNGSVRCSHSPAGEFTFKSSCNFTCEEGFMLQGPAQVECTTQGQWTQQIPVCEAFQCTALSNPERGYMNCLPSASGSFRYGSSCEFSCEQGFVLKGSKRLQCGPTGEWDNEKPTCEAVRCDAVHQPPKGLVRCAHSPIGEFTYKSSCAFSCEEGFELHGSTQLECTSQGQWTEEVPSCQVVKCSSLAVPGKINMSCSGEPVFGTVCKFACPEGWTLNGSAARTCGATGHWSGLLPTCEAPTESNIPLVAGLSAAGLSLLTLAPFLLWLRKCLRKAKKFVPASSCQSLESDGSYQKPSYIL
Tumor necrosis factor (Homo sapiens), sequence (P01375 whole entry, looked up): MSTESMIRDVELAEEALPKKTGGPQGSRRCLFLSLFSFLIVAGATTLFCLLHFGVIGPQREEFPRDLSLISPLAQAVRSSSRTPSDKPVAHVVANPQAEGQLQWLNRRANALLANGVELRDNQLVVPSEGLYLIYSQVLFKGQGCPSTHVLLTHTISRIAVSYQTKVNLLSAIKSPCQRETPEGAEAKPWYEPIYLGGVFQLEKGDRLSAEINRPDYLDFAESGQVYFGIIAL

Take `ClC(Cl)c1ccccc1`: the result in [1], in assay [2], in assay [3], in assay [4], in assay [5] and in assay [6] was inactive. In addition, the outcome is “inactive” with CD40, CD40 (gene 958) [7]; “inactive” in assay [8]; “inactive” in assay [9]; “inactive” in [10]; “inactive” in assay [11]; “inactive” in assay [12]. The outcome was “inactive” in assay [13]; “inactive” in assay [14]; “inactive” in assay [15]; “inactive” in [16]; “inactive” in [17]; “inactive” with CD38, CD38 (gene 952). Also, the outcome with CD40, CD40 (gene 958) [18] is “inactive”; with CD69, CD69 (gene 969) it was “inactive”.

As usually defined, the AC50 is the midpoint of the concentration-response curve, whichever way the signal moves. `CCOP(=S)(S)OCC`: the outcome in [1], in assay [2], in [3], in [4], in [5] and in assay [6] was inactive. For the same compound, the outcome is “inactive” in the assay with CD40, CD40 (gene 958) [7]; “inactive” in assay [8]; “inactive” in [9]; “inactive” in assay [10]; “inactive” in assay [12]; “inactive” in [13]. For the same compound, the outcome in assay [14] is “inactive”; in assay [15], “inactive”; in assay [17] it was “inactive”; in the assay with CD38, CD38 (gene 952), “inactive”; in the assay with CD40, CD40 (gene 958) [18] it was “inactive”; in the assay with CD69, CD69 (gene 969) it was “inactive”. Also, the AC50 in assay [11] is 36.6 µM (active).

In the case of `CCOP(=S)(OCC)SCSc1ccc(Cl)cc1`, the AC50 is 3.12 µM (active) in assay [1]; 0.533 µM (active) in [2]; 0.0592 µM (active) in assay [3]; 0.324 µM (active) in [5]; 0.0705 µM (active) in assay [6]; 20 µM (active) in the assay with CD40, CD40 (gene 958) [7]. The AC50 in assay [11] is 5.31 µM (active); in [14], 18.7 µM (active); in [17], 13.2 µM (active); with CD38, CD38 (gene 952), 20 µM (active); with CD40, CD40 (gene 958) [18], 9.34 µM (active); with CD69, CD69 (gene 969), 20 µM (active). Further, the result in assay [4], in assay [8], in assay [9], in assay [10], in [12] and in [13] was inactive. Besides, the result in [15] was inactive.
